PostGolgi ctrl: growth inhibition of yeast control strain, primary screen, counter-screen for post-Golgi transport modulator project. efflux-deficient yeast background strain, growth absorbance A615, 16 h. inhibition, % at 10 µM. 5% of 98,000 active
CYP2C9 inhib: blockers of cytochrome P450 2C9 activity – biochemical, luminescence, ADME assay, primary screen; P11712; CYP2C9 Supersomes, luciferin-H conversion; inhibition, % at 5 µM; 20% of 96,000 active;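 active = blocking of liver enzyme CYP2C9 beyond about 50% at 5 µM, limit read from the data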
Target sequence (P11712 whole entry, looked up): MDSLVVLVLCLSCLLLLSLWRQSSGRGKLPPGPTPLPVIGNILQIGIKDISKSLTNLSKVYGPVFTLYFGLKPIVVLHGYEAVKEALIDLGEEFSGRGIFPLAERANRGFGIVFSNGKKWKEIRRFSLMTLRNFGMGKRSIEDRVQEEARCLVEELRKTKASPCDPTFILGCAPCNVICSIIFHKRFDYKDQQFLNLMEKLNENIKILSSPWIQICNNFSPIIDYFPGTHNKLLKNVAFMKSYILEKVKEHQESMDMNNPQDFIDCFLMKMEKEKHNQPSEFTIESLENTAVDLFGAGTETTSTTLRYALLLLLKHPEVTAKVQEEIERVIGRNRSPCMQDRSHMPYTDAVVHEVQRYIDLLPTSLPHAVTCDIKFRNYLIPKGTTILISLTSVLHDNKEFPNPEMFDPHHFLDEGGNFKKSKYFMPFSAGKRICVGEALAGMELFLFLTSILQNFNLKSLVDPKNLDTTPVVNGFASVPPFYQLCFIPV
CYP2C19 inhib: blockers of cytochrome P450 2C19 activity – biochemical, luminescence, ADME assay, primary screen; P33261; CYP2C19 Supersomes, luciferin-H EGE luminescence, 30 min; inhibition, % at 5 µM; 21% of 96,000 active; AID 778, 2007;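 active = CYP2C19 inhibition above a set limit at 5 µM in the primary screen, cut at about 50% in these data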
PostGolgi yeast: phenotypic screen on post-Golgi transport, primary screen | 0.9% of 98,000 active | post-Golgi transport phenotypic cell assay | AID 739, 2007 | inhibition, % at 10 µM;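 also: yeast cells grown in 1536-well plates; yeast grown about 18 h at 30C before absorbance read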
CYP2C9 act: human CYP2C9 activators, primary screen, biochemical, luminescence; 1.4% of 96,000 active; AID 1024, 2008; recombinant CYP2C9, luciferin-H conversion; hits give high values; factor 1 = untreated enzyme, 0 = blocked; activation factor at 5 µM; Cytochrome P450 2C9 (Homo sapiens), P11712;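 active = activation factor of 2 or more for CYP2C9 at a 5 µM dose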
CYP2C19 activ: human CYP2C19 activators, primary screen, biochemical, luminescence; activation factor at 5 µM; recombinant CYP2C19, luciferin-H EGE luminescence; hits give high values; 0 = fully inhibited enzyme, 1 = untreated enzyme; AID 1025, 2008; Cytochrome P450 2C19 (Homo sapiens), P33261; 96,000 tested, under 10 active;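 active = activation factor of at least 2 at 5 µM in the primary screen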
A number is an active result; . = inactive; / = no result given; ! = a repeat was not active. An excerpt weighted towards active compounds, which were near 32% of everything screened. Rule as the data show it, unless noted: active = inhibition above about 30%; inactive = the rest.

SMILES	PostGolgi ctrl	CYP2C9 inhib	CYP2C19 inhib	PostGolgi yeast	CYP2C9 act	CYP2C19 activ
Cc1noc(C)c1COC(=O)c1ccccc1NC(=O)Cc1ccccc1	.	98	99	.	.	.
CCOC(=O)N1CCN(c2c(N3CCN(c4cccc(C)c4C)CC3)c(=O)c2=O)CC1	.	.	.	.	.	.
CCOc1ccc(C2C(C#N)=C(C)NC3=C2C(=O)c2ccccc23)cc1 (centres undefined)	.	97	99	.	.	.
COc1ccc(S(=O)(=O)N(Cc2cc3ccc(OC)cc3[nH]c2=O)CC2COCCO2)cc1 (centres undefined)	.	75	.	.	.	.
CCOc1c(C)cc(-c2ncccc2O)cc1C	.	.	68.9!	.	.	.
Cc1cccc(N2CCN(C(=O)Cc3cn(C)c4ccccc34)CC2)c1C	43.5	.	.	.	.	.
Cc1cccc(OCCN2CSC(=S)N(C)C2)c1	.	87.7	78.7	.	.	.
CCOC(=O)c1oc2ccccc2c1CN1CCN(C(=O)c2ccccc2)CC1	.	.	.	.	.	.
COc1ccc(C(C[N+](=O)[O-])c2c(-c3ccccc3)cc3ccccn23)cc1 (centres undefined)	.	74.1	75.2	.	.	.
CC(NC(=O)CCC1COc2ccccc2O1)c1ccccc1 (centres undefined)	.	.	51	.	.	.
Fc1ccc(-c2cc(C(F)(F)F)nc(N3CCCCC3)n2)cc1	.	.	.	.	.	.
CCCOc1ccc(C(CC(=O)O)NC(=O)c2ccc3c(c2)OCO3)cc1 (centres undefined)	.	.	.	.	.	.
O=C1CN(C(=O)c2cc(Br)c(Br)s2)c2ccccc2N1	37	.	.	.	.	.
O=C(Nc1ccc(S(=O)(=O)N2CCc3ccccc32)cc1)c1ccc2c(c1)OCO2	37	.	.	.	.	.
COc1cccc(/C(O)=C2/C(=O)C(=O)N(CCN3CCOCC3)C2c2cccs2)c1 (centres undefined)	.	.	.	.	.	.
O=C1c2ccccc2C(=O)N1CCN1CCOCC1	.	.	.	.	.	.
Cc1ccc(-c2nnn(CC(=O)N(Cc3ccco3)C(C(=O)NC(C)(C)C)c3cccs3)n2)o1 (centres undefined)	.	/	/	.	/	/
Cc1ccc(NC(=O)CN(C)CC(=O)Nc2c(C)cccc2C)c(Br)c1	.	.	.	.	.	.
CCOc1ccc(NC(=O)N(CCN(C)C)C(C)c2ccncc2)cc1 (centres undefined)	.	.	.	.	.	.
CC(=O)OC1CSc2nc3ccccc3n2C1 (centres undefined)	.	/	/	.	/	/
COC(=O)CSc1nc2ccc(NC(=O)CSc3nnnn3Cc3ccccc3)cc2s1	36	.	.	.	.	.
O=C(COc1ncnc2ccc(Br)cc12)NCc1ccc2c(c1)OCO2	.	.	.	.	.	.
Cc1cc(NC(=O)c2c(-c3ccccc3Cl)noc2C)no1	.	.	.	.	.	.
O=C(CCOc1ccccc1)OCC(=O)c1cc2ccccc2o1	.	65	70	.	.	.
COc1ccc(CNC(=S)N/N=C/c2ccc(OC)c(OC)c2)cc1	.	63	.	.	.	.
SMILES	PostGolgi ctrl	CYP2C9 inhib	CYP2C19 inhib	PostGolgi yeast	CYP2C9 act	CYP2C19 activ
CC(=O)c1cc(F)c(N2CCN(C(=O)c3ccco3)CC2)cc1C	.	.	60	.	.	.
CC(=O)Oc1ccc(NC(=O)C2CCCCC2)c(C(=O)O)c1	.	.	.	.	.	.
Cc1cc(C)nc(N2CCC(CNC(=O)CCc3ccccc3)CC2)n1	.	.	.	.	.	.
CC(C)CC(=O)O/N=C1\C(=O)N(c2ccccc2)c2ccccc21	.	.	.	.	.	.
O=C(CN(C(=O)c1cc2c(s1)CCC2)C1CCCC1)NCc1cccs1	.	81.9	65.7	.	.	.
Cc1cccc(S(=O)(=O)N(CC(=O)Nc2ccccc2C)Cc2ccco2)c1	.	53	.	.	.	.
COC(=O)c1ccc(OCCOc2ccc(C(=O)OC)cc2)cc1	.	.	.	.	.	.
COc1ccccc1NC(=O)c1nc[nH]c1C(=O)Nc1ccccc1OC	.	.	.	.	.	.
Cn1c(CN2CCOCC2)c(C#N)c2ccccc21	.	.	88	.	.	.
O=C(NCC1CCCO1)C1c2ccccc2C(=O)N1C1CCCCCC1 (centres undefined)	.	.	.	.	.	.

Screening data (PubChem)
